The list is not random: actives were taken first. Their share in the collection is about 2.4%.
PfM18AAP inh: blocks P. falciparum M18 aspartyl aminopeptidase; recombinant PfM18AAP, H-Glu-NHMec fluorogenic cleavage; inhibition, % at 7.35 µM; hit rate 1.2% among 290,000; AID 1822;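 active = inhibition above the campaign mean inhibition over all tested compounds plus 3 SD, cut at about 28% in these data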;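 also: 0% = plate median of test compound wells and 100% = 2 mM ZnCl2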
Yeast superoxide: lowers age-related superoxide in aged yeast cells | hit rate 0.18% among 330,000 | AID 2690 | superoxide response (% of plate mean), % at 10 µM | S. cerevisiae aged cells, superoxide DHE fluorescence; hits give low values;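 active = superoxide response under a set limit, about three screen SD below normal, cut at about 65% in these data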;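 also: yeast aged for seven days with compound at 30 °C before DHE staining; 100% = average MFI of all compound-treated wells on the plate with controls excluded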
A3G deaminase: APOBEC3G (human) deaminase inhibition; inhibition, % at 20 µM; recombinant A3G, ssDNA deamination FAM/TAMRA fluorescence; AID 493012; hit rate 0.28% among 330,000; Q9HC16;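 active = inhibition of at least 40% at 20 µM, with no more than 30% in the related APOBEC3A deaminase screen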;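 also: plate controls were DMSO wells with A3G for no effect and wells lacking A3G enzyme for full effect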
Target sequence (Q9HC16 whole entry, looked up): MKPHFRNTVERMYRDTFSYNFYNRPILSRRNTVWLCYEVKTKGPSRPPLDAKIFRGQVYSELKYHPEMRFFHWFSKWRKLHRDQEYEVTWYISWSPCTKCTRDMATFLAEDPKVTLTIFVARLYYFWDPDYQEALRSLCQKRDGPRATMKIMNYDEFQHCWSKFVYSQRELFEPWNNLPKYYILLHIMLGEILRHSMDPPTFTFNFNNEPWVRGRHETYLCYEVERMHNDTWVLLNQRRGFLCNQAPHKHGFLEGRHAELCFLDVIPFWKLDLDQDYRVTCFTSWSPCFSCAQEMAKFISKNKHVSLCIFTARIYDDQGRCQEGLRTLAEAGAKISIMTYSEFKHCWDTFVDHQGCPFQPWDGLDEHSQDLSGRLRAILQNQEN
A3A deaminase: human APOBEC3A DNA deaminase inhibition; hit rate 0.41% among 330,000; AID 493011; recombinant A3A, FAM/TAMRA ssDNA deamination fluorescence; inhibition, % at 20 µM;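 active = at least 40% inhibition at 20 µM here, with at most 30% in a related deaminase screen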;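 also: plate controls were A3A with DMSO for no effect and wells lacking A3A enzyme for full effect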
PfG6PD inh: PfG6PD (Plasmodium falciparum) enzyme inhibition. hit rate 0.78% among 350,000. inhibition, % at 20 µM. PfGluPho enzyme, NADPH resazurin-diaphorase fluorescence;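 active = inhibition reaching at least a set limit at 20 µM in the primary screen, cut at about 59% in these data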;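 also: 0% = DMSO wells with substrate and 100% = DMSO wells lacking glucose-6-phosphate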
* marks the source's active call; other numbers are inactive results.

Cc1c(N)c(C(C)(C)C)cc(C(C)(C)C)c1[N+](=O)[O-] was read as PfM18AAP inh -1, Yeast superoxide 104, A3G deaminase -2, A3A deaminase -1 and PfG6PD inh -1.
For O=C1CCCC2=C1C(c1ccc(O)c(O)c1)c1c(ccc3ncccc13)N2 (stereo unspecified) the results were PfM18AAP inh 77*, Yeast superoxide 120, A3G deaminase 17, A3A deaminase 11 and PfG6PD inh 44.
Screening O=C(CNc1cccc2ccccc12)N/N=C/c1ccc(OC(=O)/C=C/c2ccco2)cc1 returned PfM18AAP inh 28* and PfG6PD inh 22.
For COc1cccc(CNC(=O)c2cc(S(=O)(=O)N3CCOCC3)cn2C)c1 the results were PfM18AAP inh 2, Yeast superoxide 98, A3G deaminase -14, A3A deaminase -5 and PfG6PD inh -11.
`S=c1[nH]nc(CSc2nc3ccccc3s2)o1` gave PfM18AAP inh 8, Yeast superoxide 118, A3G deaminase 26, A3A deaminase -3 and PfG6PD inh -2.
COc1cccc(OCCSc2nnc3sc4ccccc4n23)c1 was read as PfM18AAP inh -1, Yeast superoxide 98, A3G deaminase -3, A3A deaminase -2 and PfG6PD inh 52.
Screening O=C(NNS(=O)(=O)c1ccccc1)c1ccc([N+](=O)[O-])cc1 returned PfM18AAP inh 29*, Yeast superoxide 112, A3G deaminase -8, A3A deaminase -6 and PfG6PD inh -19.
For CN(Cc1ccc(F)cc1)S(=O)(=O)c1nnc(NC(=O)c2ccccc2)s1 the results were PfM18AAP inh 3, Yeast superoxide 88, A3G deaminase -1, A3A deaminase 3 and PfG6PD inh 34.
For COc1ccc(/C=C(\C#N)C(=O)c2cccn2C)cc1 the results were PfM18AAP inh 4, Yeast superoxide 102, A3G deaminase -3, A3A deaminase -3 and PfG6PD inh -6.
`N#Cc1c(NC(=S)NC(=O)c2ccccc2)sc2c1CCN(CCc1ccccc1)C2` gave PfM18AAP inh 2, Yeast superoxide 75, A3G deaminase -47 and A3A deaminase -24.
CN(C(=O)c1cccc(NC(=O)Cc2ccc(NC(=O)C3CCCN(C(=O)C4CC4)C3)cc2)c1)C1CCCCC1 (stereo unspecified) was read as PfG6PD inh -1.
For C[C@@H]1O[C@@H](OC[C@H]2O[C@@H](Oc3c(-c4ccc(O)c(O)c4)oc4cc(O)cc(O)c4c3=O)[C@H](O)[C@@H](O)[C@@H]2O)[C@H](O)[C@H](O)[C@H]1O the results were PfM18AAP inh 64*, Yeast superoxide 99, A3G deaminase -8, A3A deaminase -1 and PfG6PD inh -31.
`O=c1c(O[C@@H]2O[C@H](CO)[C@@H](O)[C@H](O)[C@H]2O)c(-c2ccc(O)cc2)oc2cc(O)cc(O)c12` gave Yeast superoxide 105, A3G deaminase -4, A3A deaminase 7 and PfG6PD inh -6.
For O=C1/C(=C\c2ccc(O)c(O)c2)SC(=S)N1Cc1ccccc1 the results were PfM18AAP inh 48*, Yeast superoxide 106, A3G deaminase -10, A3A deaminase -6 and PfG6PD inh -37.
For CCN(CC)C(=O)c1ccc2nc3ccccc3nc2c1 the results were PfM18AAP inh 12, Yeast superoxide 37*, A3G deaminase -4, A3A deaminase -1 and PfG6PD inh 2.
Screening Oc1cc2c(cc1C(c1ccc(Cl)c(Cl)c1)N1CCCC1)OCO2 (stereo unspecified) returned PfM18AAP inh 13, A3G deaminase -2, A3A deaminase 6 and PfG6PD inh 62*.
Screening N#CC(C#N)=C1C=CC=CN1/C(=C\c1ccco1)C(=O)c1ccc(Br)cc1 returned PfM18AAP inh -24, Yeast superoxide 105 and PfG6PD inh 59*.
`O=C(O)CC(C(=O)O)N1C(=O)/C(=C/C=C/c2ccco2)SC1=S` (stereo unspecified) gave PfM18AAP inh 31*, Yeast superoxide 99, A3G deaminase 95, A3A deaminase 96 and PfG6PD inh 57.
Screening C#CCN(Cc1ccccc1)S(=O)(=O)C=C returned Yeast superoxide 96, A3G deaminase -9, A3A deaminase -2 and PfG6PD inh -2.
O=C(COC(=O)c1ccc(F)cc1F)NC(=O)Nc1ccc2c(c1)OCCO2 was read as Yeast superoxide 106, A3G deaminase -5, A3A deaminase 1 and PfG6PD inh 10.
Screening CCCCCNC(=O)C(=O)C1C(=O)Nc2ccccc21 (stereo unspecified) returned PfM18AAP inh 4, Yeast superoxide 56*, A3G deaminase -7, A3A deaminase -5 and PfG6PD inh -18.
For CC(C)(C)N1CC(C(=O)Nc2ccc(C(N)=O)cc2)CC1=O (stereo unspecified) the results were PfG6PD inh -15.

Compound activity: PubChem, several laboratories
